TIM10 inh: growth inhibitors of TIM10 yeast strain | S. cerevisiae TIM10 strain growth, BacTiter-Glo luminescence, 24 h | 330,000 tested, 1.4% active | AID 463195 | inhibition, % at 10 µM;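 active means inhibition of 40% or more at the single tested concentration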;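 further: wild-type TIM10 isogenic control strain grown at permissive 25 °C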
tim10-1 inh: growth inhibitors of tim10-1 mutant yeast; S. cerevisiae tim10-1 ts strain growth, BacTiter-Glo, 24 h; AID 463190; 330,000 tested, 2.2% active; inhibition, % at 20 µM;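 active means inhibition of at least 40%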;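 further: mutant grown at 25 °C; 0% = DMSO wells with yeast and 100% = wells holding no yeast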
NALP1 yeast inh: blocks the NALP1 inflammasome reconstituted in yeast. 280,000 tested, 0.61% active. S. cerevisiae NALP1/ASC/caspase-1 growth, X-gal OD620, 72 h. inhibition, % at 10 µM. AID 2071; in the data active means inhibition mostly above about 24%, no sharp cut-off; inactive means mostly below about 32%
tim23-1 inh: inhibits growth of tim23-1 mutant yeast; S. cerevisiae tim23-1 growth, BacTiter-Glo luminescence, 24 h; inhibition, % at 20 µM; 330,000 tested, 1.3% active; AID 463212;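 active means growth inhibition of the mutant yeast at or above 50%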;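 further: temperature-sensitive mutant grown at 25 °C; plate controls were DMSO-treated mutant yeast for no effect and medium wells lacking yeast for full effect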
NALP3 yeast inh: blocks the NALP3 inflammasome reconstituted in yeast | AID 2825 | 330,000 tested, 0.39% active | Yeast reconstituted NLRP3/ASC/caspase-1, beta-gal luminescence, 24 h | inhibition, % at 10 µM;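 active means inhibition of 50% or more; inactive means inhibition below 50%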;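 further: plate controls were induced DMSO wells for no effect and uninduced yeast grown without galactose for full effect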
tim10-1 confirm: confirmation of tim10-1 mutant yeast growth inhibitors; 7,400 tested, 56% active; S. cerevisiae tim10-1 ts strain growth, BacTiter-Glo, 24 h; shares compounds with tim10-1 inh; inhibition, % at 20 µM;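 active means inhibition of yeast growth at or above a set limit in either of two repeat tests at 20 µM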;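 further: tim10-1 mutant grown at permissive 25 °C to find synthetic lethal compounds; 0% = DMSO yeast wells and 100% = medium wells without yeast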
An asterisk follows results filed as active; . = no result shown. Most compounds without a hit are left out; they make up all but 4% or so of the library.

SMILES	TIM10 inh	tim10-1 inh	NALP1 yeast inh	tim23-1 inh	NALP3 yeast inh	tim10-1 confirm
Cn1c(N)c(C(=O)COC(=O)C2CCC(C(C)(C)C)CC2)c(=O)n(C)c1=O (centres undefined)	10	42*	36	19	11	26
Cc1ccc(NC(=O)NCc2nc3ccccc3n2C)cc1	23	7	-6	14	-5	.
Cc1ccc(C(=O)NC(=C(Cl)Cl)S(=O)(=O)c2ccc(C)cc2)cc1	17	19	30	36	31	.
COc1ccc(NC(=O)c2ccc(Cl)c(S(=O)(=O)N3CCc4ccccc4C3)c2)cn1	20	47*	8	15	17	19
CCC1CN(S(=O)(=O)c2cc(-c3cc(C)no3)ccc2OC)c2cc(C)ccc2O1 (centres undefined)	17	24	19	26	10	.
CCCN1C(=O)c2ccc(C(=O)Nc3cc(C)ccc3O)cc2C1=O	3	44*	32	48	9	25
Cc1cc(Nc2ccccc2)nn1C(=O)c1ccc(Br)cc1	6	53*	-1	21	19	29
CCc1ccc2c(CN3CCC(C(=O)OC)CC3)cc(=O)oc2c1	17	23	6	18	23	.
O=C(COc1ccc2ccc(=O)oc2c1)NCCCn1ccnc1	-8	16	6	-1	11	.
COc1ccc([N+](=O)[O-])cc1NCc1ccccc1	9	43*	9	27	-35	19
O=C(COc1ccc(-c2ccccc2)cc1)NNC(=O)Nc1ccc(F)cc1F	-22	-11	8	1	4	.
CC1CC(C)CN(c2nc(N(C)c3ccccc3)nc(N)c2[N+](=O)[O-])C1 (centres undefined)	33	19	11	42	33	.
CC(C)c1ccc(S(=O)(=O)/N=C2/C=CC(=O)c3ccccc32)cc1	20	43*	-8	34	14	29
CC(Oc1ccccc1F)C(=O)NNC(=O)CCNC(=O)c1ccccc1Cl (centres undefined)	7	1	2	5	16	.
CCOc1ccccc1C(=O)N/N=C/c1ccoc1	2	6	1	0	10	.
O=C(c1ccc(Cl)cc1)N1CCN(S(=O)(=O)/C=C/c2ccccc2)CC1	20	46*	.	42	16	22
COc1ccccc1CNC(=O)c1cc2ccccc2o1	7	-8	9	22	33	.
CN(Cc1cnccn1)C(=O)C1CCC(=O)N(CCc2ccc(Cl)cc2)C1 (centres undefined)	-2	16	-3	14	5	.
O=C(N/N=C\c1ccc(O)c([N+](=O)[O-])c1)C1COc2ccccc2O1 (centres undefined)	9	5	-2	11	-34	.
Cc1c(C(=O)NC2CCCc3ccccc32)oc2ccccc12 (centres undefined)	35	45*	17	31	18	38*
Cc1cccc(CCNS(=O)(=O)c2ccc3c(c2)NC(=O)C(C)S3)c1 (centres undefined)	-9	15	12	20	-1	.
COc1ccc(Nc2nc3ccc(C)cc3n3cnnc23)cc1Cl	9	19	9	29	30	.
Cc1ccc(C)c(OCc2cc(C(=O)N3CC[C@@H]4CCCC[C@H]4C3)no2)c1	13	7	-6	14	6	.
CCOC(=O)C1(CCOc2ccccc2)CCN(Cc2ccc(OC)c(COC)c2)CC1	15	32	21	14	15	.
Cc1ccc(-c2csc(=S)n2CC(=O)OCC(=O)NCc2ccco2)cc1	6	41*	6	22	-12	20
SMILES	TIM10 inh	tim10-1 inh	NALP1 yeast inh	tim23-1 inh	NALP3 yeast inh	tim10-1 confirm
COc1ccc(Br)c(-c2nnc(CS(=O)(=O)c3ccccc3)o2)c1	24	46*	-2	48	0	39*
CCOC(=O)c1ccc2nc(NC(=O)C(C)C)sc2c1	25	37	29	43	24	.
Cc1ccc(C)c(-c2cc(C(=O)NNC(=S)NCC(C)C)c3ccccc3n2)c1	18	47*	11	26	-1	31
C/C(=N\NC(=S)NCc1ccccc1)c1ccc(Cl)s1	39	41*	2	5	16	33*
COc1ccc(N/C(C)=C/C(=S)Nc2ccccc2)cc1	15	41*	9	26	-9	15
c1ccc2c(c1)ccc1nnc(SCc3ccc4c(c3)OCCO4)n12	16	45*	8	40	22	29*
CCCN1CCN(C(=O)C2CCN(S(=O)(=O)c3c(C)noc3/C=C/c3ccc(C)cc3)CC2)CC1	12	54*	3	30	18	28*
CCOC(=O)c1ccc(CN2Cc3ccccc3C2=O)cc1	9	3	11	32	30	.
Cc1ccc(-c2nc3cnccn3c2Nc2c(C)cccc2C)o1	28	60*	87	37	17	55*
CCOC(=O)c1c(-c2ccc(-c3ccccc3)cc2)csc1NC(=O)CNCCN(C)C	-15	43*	7	48	24	25
CCc1ccc(NC2=NCC(=O)N2c2ccc3c(c2)OCCO3)cc1	-7	42*	-77	19	0	16
CC(/C=N/n1c(-c2cccnc2)n[nH]c1=S)=C\c1ccccc1	6	31	-2	-20	12	.
CCCn1nc(NS(C)(=O)=O)c2cc3cccc(C)c3nc21	27	42*	11	34	19	35*
COc1ccccc1Oc1ccc2c(c1)C(=O)N(CC(=O)O)C2=O	-8	17	15	-6	-5	.
Cc1ccc(C(=O)Nc2sc3c(c2C(=O)O)CCCCC3)o1	23	41*	14	46	-7	35*
C=CCSc1nc2c(c(C3CC=CCC3)c1C#N)CCC2 (centres undefined)	17	41*	39	35	1	60*
Nc1nnc(-c2ccccc2)c(-c2ccccc2)n1	-2	41*	37	12	7	10
COc1ccc(-c2cc(C(=O)N3CCCCCC3)c3ccccc3n2)cc1	19	52*	.	46	23	13
COc1ccc(-c2cc(C(F)(F)F)nc(N3CCN(Cc4ccccc4)CC3)n2)cc1OC	21	46*	7	23	6	23
CC[n+]1c(/C=C2/C=C(C)CC(C)C2)sc2ccccc21 (centres undefined)	39	48*	-6	32	11	26
Nc1sc(-c2ccccc2)c(Cc2ccccc2)c1C(=O)O	20	53*	10	19	0	35*
O=C1CC(=O)Nc2cc(S(=O)(=O)Nc3ccc(Cl)c(C(F)(F)F)c3)ccc2N1	-10	13	1	8	11	.
CCCOC(=O)c1ccc(NC(=O)c2c(Cl)ccc(Cl)c2OC)cc1	15	48*	29	45	13	32*
Cc1ccc(NC(=O)CN(c2ccc(Cl)cc2)S(=O)(=O)c2cc([N+](=O)[O-])ccc2Cl)c(C)c1	4	44*	21	34	18	23
O=C(COC(=O)CCNS(=O)(=O)c1cccs1)Nc1ccccc1	1	6	.	16	6	.

Screening data (PubChem)
